# Measured values from PubChem BioAssay (NCATS).
# Results filed as inconclusive are left out. Calls of active or inactive are those of the source. Unless noted, calls follow the shape of the dose curve; as a rule, active = well fitted curve in the direction sought with a large enough effect; inconclusive = small, poorly fitted or top-dose-only effect, or another doubt; inactive = no such curve, though single readings can be large; an effect the other way counts as inactive or inconclusive.
# Assays:
# [1] = target: Lysosomal acid glucosylceramidase (Homo sapiens) (UniProt P04062); assay: Glucocerebrosidase-p2 (AID 348; in the data active = potency below about 10 µM; also: potency is read from the fitted curve at half-maximal effect); details: purified GBA, blue fluorogenic substrate, 40 min
# Outline: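 Compounds titrated from 0.6 nM upwards against 0.2 nM enzyme in pH 5.9 citric acid/KH2PO4, taurocholate, tween-20; blue fluorogenic substrate 80 uM, 40 min room temperature, stopped and read Ex 365/Em 440 for AC50.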
# [2] = target: Cytochrome P450 1A2 (Homo sapiens) (UniProt P05177); assay: p450-cyp1a2 (AID 410; calls by dose curve; also: potency is read from the fitted curve at half-maximal effect); details: recombinant CYP1A2, luciferin-ME demethylation, luminescence; series mostly up to 57 µM
# Outline: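 Luminescent readout of luciferin formed from Luciferin-ME by human CYP1A2; data normalized against complete inhibition by 57 uM furafylline. Enzyme 20nM, substrate 100uM at Km, 100mM KPO4 buffer, 60 min reaction at room temperature.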
# [3] = NFAT Signaling Pathway (AID 444; active = well fitted curve in either direction with a large enough effect, not every such curve was filed as active;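 also: carbachol stimulus at about its EC50 of 1 µM final; % is scaled to controls: 0 for no effect and ±100 for the full control effect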); details: Jurkat NFAT-bla M1, carbachol, beta-lactamase ratio, 5 h; at 7.69 µM (top of the series) unless noted
# Outline: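 Read-out: CCF4 FRET ratio (460 nm/530 nm) after 1 h RT dye loading, used for %activity and AC50 from titration series. Cells: Jurkat NFAT-β-lactamase/M1 line, treated with compound plus 1 uM carbachol for 5 h, 37 °C.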
# [4] = Stat Signaling Pathway (AID 446; active = well fitted curve in either direction with a large enough effect, not every such curve was filed as active;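 also: ME-180 cervical cancer cells given 40 pM IL-6 alongside compound; SIE-controlled beta-lactamase reporter measured as 460/530 nm FRET emission ratio; % is scaled to controls: 0 for no effect and ±100 for the full control effect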); details: ME-180 SIE beta-lactamase reporter, IL-6 stimulated, 5 h; at 7.69 µM (top of the series) unless noted
# Outline: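 IL-6/STAT signaling read in ME-180 cells via an SIE beta-lactamase reporter. Stimulus was 40 pM IL-6 (its AC50) for 5 hrs, so both activation and inhibition register.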
# [5] = target: Glucocorticoid receptor (Homo sapiens) (UniProt P04150); assay: GR-GFP Redistribution (AID 450;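 active = compounds whose dose series gives a full or clear partial fitted curve of increased nuclear translocation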; also: potency is read from the fitted curve at half-maximal effect); details: U2OS GR-GFP nuclear translocation, laser cytometry, 2 h
# [6] = target: Glucocorticoid receptor (Homo sapiens) (UniProt P04150); assay: GR-EFC Redistribution (AID 451; calls by dose curve; also: potency is read from the fitted curve at half-maximal effect); details: CHO-K1 GR-EFC translocation, beta-gal luminescence, 2 h
# Outline: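 Translocation of GR-ED fusion to nuclear EA restores b-gal, read by luminescence after 1 h room-temperature detection. Engineered CHO-K1 biosensor cells, 1,000/well, exposed 2 h at 37 C to titrations up to 46 uM final.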
# [7] = target: Mitogen-activated protein kinase 10 (Mus musculus) (UniProt Q61831); assay: JNK3 AlphaScreen Assay (AID 530; active = well fitted curve in either direction with a large enough effect, not every such curve was filed as active;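 also: kinase came from lysate of stimulated human HepG2 cells; signal reports phosphorylation of biotinylated GST-cJun 1-79 at Ser73 with 10 µM ATP; % is scaled to controls: 0 for no effect and ±100 for the full control effect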); details: JNK3 lysate, c-Jun phosphorylation; series mostly up to 57.1 µM
# Outline: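 Compound titrations were preincubated 15 minutes at room temperature with substrate, antibody and pre-activated JNK3-containing HepG2 lysate. Reactions were started with 10 uM ATP and stopped with EDTA-containing bead buffer for AlphaScreen detection.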
# [8] = qHTS Assay for Lipid Storage Modulators (AID 1519; calls by dose curve); details: Drosophila S3 cells, BODIPY lipid droplet/cell ratio, laser cytometry, cells loaded with oleic acid; for activity change, negative = inhibition: at 57.5 µM (top of the series)
# Outline: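 Cells seeded at 5,000 per well were treated with compounds over a concentration series and loaded with oleic acid (400 uM, as added). Lipid droplet fluorescence (488 nm excitation, 500-530 nm channel) was read by laser-scanning cytometry and normalized to 20 uM Triacsin C.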
# [9] = target: Dual specificity protein kinase CLK4 (Homo sapiens) (UniProt Q9HAZ1); assay: qHTS Assay for Inhibitors of CDC-like Kinase 4 (Kinase-Glo Assay) (AID 1770); details: recombinant Clk4, Kinase-Glo ATP depletion luminescence; series mostly up to 66.7 µM; also: nearly all actives have a fitted effect of over 65% in size; also: potency is read from the fitted curve at half-maximal effect
# Outline: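 Recombinant human Clk4 (25 nM) phosphorylated RS repeat peptide (100 uM) with 1 uM ATP in Tris pH 7.5/MgCl2/EGTA/DTT/Triton buffer for 4.5 h at room temperature. Residual ATP was quantified by Kinase-Glo luciferase luminescence.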
# [10] = target: Dual specificity protein kinase CLK4 (Homo sapiens) (UniProt Q9HAZ1); assay: qHTS Assay for Inhibitors of CDC-like Kinase 4 (ADP-Glo Assay) (AID 1771); details: recombinant CLK4, ADP-Glo luminescence; series mostly up to 80 µM; also: nearly all actives have a fitted effect of over 70% in size; also: potency is read from the fitted curve at half-maximal effect
# Outline: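 Luminescence from ADP-Glo reports ADP produced by 25 nM Clk4 acting on 100 uM RS repeat peptide with 1 uM ATP over 1 hr at room temperature; residual ATP is depleted before ADP is converted to ATP for detection.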
# [11] = target: Dual specificity protein kinase CLK4 (Homo sapiens) (UniProt Q9HAZ1); assay: qHTS Assay for Inhibitors of CDC-like Kinase 4 (ADP-FP Assay) (AID 1795); details: Transcreener ADP fluorescence polarization; series mostly up to 50 µM; also: nearly all actives have a fitted effect of over 60% in size; also: potency is read from the fitted curve at half-maximal effect
# Outline: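 Recombinant human Clk4 (6.25 nM) phosphorylated RS repeat peptide (100 uM) with 1 uM ATP in Tris pH 7.5/MgCl2/EGTA/DTT/Triton buffer for one hour. ADP was quantified by Transcreener competitive fluorescence polarization against an ADP calibration curve.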
# [12] = target: Ubiquitin carboxyl-terminal hydrolase 1 (Homo sapiens) (UniProt O94782); assay: Inhibitors of USP1/UAF1: Pilot qHTS (AID 504865); details: purified USP1/UAF1, Ub-rhodamine cleavage fluorescence; series mostly up to 54.9 µM;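 also: rhodamine fluorescence freed from ubiquitin-rhodamine substrate followed over time; top concentration of the series differs between compounds; % is scaled to controls: 0 for no effect and ±100 for the full control effect; nearly all actives have a fitted effect of over 35% in size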
# Outline: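 USP1/UAF1 complex (1nM) preincubated with compound 15 min at room temperature, then Ub-Rho substrate (150nM final) added. Fluorescence read kinetically at 480/540 nm, 6 reads every 60 seconds. Buffer: 50mM HEPES pH 7.8, 0.5mM EDTA, 0.1 mg/ml BSA, 1mM TCEP, 0.01% Tween-20.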
# [13] = target: Cytochrome P450 3A4 (Homo sapiens) (UniProt P08684); assay: qHTS Assay for Activators of Cytochrome P450 3A4 (AID 885); details: recombinant CYP3A4, Luciferin-PPXE luminescence, 60 min; series mostly up to 57.1 µM; also: nearly all actives have a fitted effect of over 65% in size; also: potency is read from the fitted curve at half-maximal effect
# Outline: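 Quantitative HTS format: compounds preincubated with 20nM human CYP3A4 and Luciferin-PPXE substrate at KM, reaction started by NADPH regeneration, stopped after 60 min, luciferase luminescence read 20 min later.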
# [14] = AP1 Signaling Pathway (AID 357; active = well fitted curve in either direction with a large enough effect, not every such curve was filed as active;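 also: ME-180 reporter cells stimulated with EGF at its EC50 level; % is scaled to controls: 0 for no effect and ±100 for the full control effect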); details: ME-180 AP-1-bla reporter, EGF-induced, beta-lactamase ratio, 5 h; at 7.69 µM (top of the series) unless noted
# Outline: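 Titration-series screen for positive or negative modulators of EC50 EGF-induced signaling in ME-180 cells carrying an AP-1-driven beta-lactamase reporter. After 5 hours at 37 degrees Celsius, CCF4 460nm/530nm emission ratio gave %Activity; AC50 values derived.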
# [15] = target: 3',5'-cyclic-AMP phosphodiesterase 4B (Homo sapiens) (UniProt Q07343); assay: qHTS Assay for Inhibitors of PDE-IV (AID 607; active = well fitted activation curve with a large enough effect in the main read-out, with a control signal flat, not every such curve was filed as active; also: % of control where 0% means no effect); details: HEK293 ACTOne CNG channel cells, membrane potential fluorescence; series mostly up to 22.9 µM
# Outline: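 Live HEK293 cells with a modified cyclic nucleotide-gated (CNG) channel report intracellular cAMP via membrane-potential dye fluorescence (ex 535/em 590 nm). Endogenous PDE-IV was targeted. Compounds were tested at up to 22.9 uM final; RO 20-1724 100 uM served as control.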
# [16] = target: Cytochrome P450 3A4 (Homo sapiens) (UniProt P08684); assay: qHTS Assay for Inhibitors and Substrates of Cytochrome P450 3A4 (AID 884); details: recombinant CYP3A4, Luciferin-PPXE luminescence; series mostly up to 57.1 µM; also: nearly all actives have a fitted effect of over 50% in size; also: potency is read from the fitted curve at half-maximal effect
# Outline: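 20 nM human CYP3A4 with 25 uM Luciferin-PPXE (at KM) in 200 mM KPO4, preincubated 10 min with compound; NADPH regeneration started a 60 min RT reaction. Luciferin detected by luminescence, normalized to 57 uM ketoconazole as full inhibition.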
# [17] = target: Cytochrome P450 2C19 (Homo sapiens) (UniProt P33261); assay: qHTS Assay for Inhibitors and Substrates of Cytochrome P450 2C19 (AID 899); details: recombinant CYP2C19, luciferin-H EGE luminescence; series mostly up to 57.1 µM; also: nearly all actives have a fitted effect of over 60% in size; also: potency is read from the fitted curve at half-maximal effect
# Outline: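 5nM enzyme + 10uM Luciferin-H EGE (=KM), 50mM KPO4; cpd pin-transferred, 10 min 37C; NADPH regen, 60 min 37C; stopped w/ luciferin detection reagent, 20 min; luminescence. Normalized to 57uM ketoconazole (AC100).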
# [18] = qHTS Assay for Identification of Small Molecule Agonists for Hypoxia Response Element Signaling Pathway (AID 914; active = well fitted activation curve with a large enough effect in the signal ratio, with a control signal flat, not every such curve was filed as active; the % refers to the signal ratio; also: potency is read from the fitted curve at half-maximal effect); details: ME-180 (cervical carcinoma) HRE-bla reporter, beta-lactamase ratio, CoCl2, 17 h; activation: stronger effect = higher value
# Outline: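 HRE-bla ME-180 assay for agonist-like enhancement of an EC50 CoCl2 stimulus: 17 h at 37 degrees Celsius, CCF4 for 2.5 h, ratiometric 460/530 nm signal converted to %Activity and fitted to AC50.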
# [19] = measured here: cell count channel max response
# [20] = measured here: lipid channel max response
# Cytochrome P450 3A4 (Homo sapiens), sequence (P08684 whole entry, looked up): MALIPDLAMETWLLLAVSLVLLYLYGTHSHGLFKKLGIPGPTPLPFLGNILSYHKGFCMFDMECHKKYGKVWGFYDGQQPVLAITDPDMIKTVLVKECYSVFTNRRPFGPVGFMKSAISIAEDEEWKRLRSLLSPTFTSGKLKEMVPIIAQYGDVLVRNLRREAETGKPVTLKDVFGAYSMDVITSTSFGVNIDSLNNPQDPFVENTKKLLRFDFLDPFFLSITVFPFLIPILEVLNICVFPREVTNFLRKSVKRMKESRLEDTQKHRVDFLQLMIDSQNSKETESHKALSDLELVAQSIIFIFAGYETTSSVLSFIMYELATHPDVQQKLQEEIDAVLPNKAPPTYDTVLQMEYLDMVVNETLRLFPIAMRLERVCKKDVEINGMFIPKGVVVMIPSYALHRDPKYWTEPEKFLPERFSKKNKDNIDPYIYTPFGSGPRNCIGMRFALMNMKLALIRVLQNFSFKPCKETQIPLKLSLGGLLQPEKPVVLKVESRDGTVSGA
# Glucocorticoid receptor (Homo sapiens), sequence (P04150 whole entry, looked up, the tested form may be a part): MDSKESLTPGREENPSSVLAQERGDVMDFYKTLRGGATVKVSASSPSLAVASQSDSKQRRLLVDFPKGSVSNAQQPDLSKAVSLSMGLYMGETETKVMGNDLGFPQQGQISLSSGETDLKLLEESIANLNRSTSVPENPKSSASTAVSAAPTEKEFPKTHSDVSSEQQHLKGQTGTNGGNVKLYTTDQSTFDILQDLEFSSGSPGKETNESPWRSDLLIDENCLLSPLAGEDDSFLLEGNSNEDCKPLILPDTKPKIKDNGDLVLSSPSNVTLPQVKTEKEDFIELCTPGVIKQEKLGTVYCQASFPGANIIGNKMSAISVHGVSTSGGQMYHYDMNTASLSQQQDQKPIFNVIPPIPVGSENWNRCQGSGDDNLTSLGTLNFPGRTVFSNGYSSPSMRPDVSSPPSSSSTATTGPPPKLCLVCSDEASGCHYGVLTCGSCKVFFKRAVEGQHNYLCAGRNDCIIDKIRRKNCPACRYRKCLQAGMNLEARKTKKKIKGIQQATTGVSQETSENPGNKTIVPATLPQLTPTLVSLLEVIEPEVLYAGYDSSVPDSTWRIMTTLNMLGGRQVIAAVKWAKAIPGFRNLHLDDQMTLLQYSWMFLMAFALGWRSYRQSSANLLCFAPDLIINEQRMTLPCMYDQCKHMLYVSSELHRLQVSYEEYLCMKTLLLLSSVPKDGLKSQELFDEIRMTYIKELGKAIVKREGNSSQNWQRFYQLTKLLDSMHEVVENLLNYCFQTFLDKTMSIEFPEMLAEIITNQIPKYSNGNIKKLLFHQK
# Dual specificity protein kinase CLK4 (Homo sapiens), sequence (Q9HAZ1 whole entry, looked up): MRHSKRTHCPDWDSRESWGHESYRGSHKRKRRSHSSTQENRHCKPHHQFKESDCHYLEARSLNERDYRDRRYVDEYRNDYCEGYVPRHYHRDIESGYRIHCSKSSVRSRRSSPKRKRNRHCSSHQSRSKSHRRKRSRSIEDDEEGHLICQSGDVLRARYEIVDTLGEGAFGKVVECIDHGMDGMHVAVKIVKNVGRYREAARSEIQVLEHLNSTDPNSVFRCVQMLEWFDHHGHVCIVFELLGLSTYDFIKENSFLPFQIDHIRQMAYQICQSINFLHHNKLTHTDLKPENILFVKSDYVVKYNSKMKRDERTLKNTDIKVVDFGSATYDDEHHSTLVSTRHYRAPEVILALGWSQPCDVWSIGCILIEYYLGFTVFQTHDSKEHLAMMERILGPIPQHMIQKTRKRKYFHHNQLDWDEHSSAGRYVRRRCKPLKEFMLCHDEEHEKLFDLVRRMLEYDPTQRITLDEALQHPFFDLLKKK
# Ubiquitin carboxyl-terminal hydrolase 1 (Homo sapiens), sequence (O94782 whole entry, looked up): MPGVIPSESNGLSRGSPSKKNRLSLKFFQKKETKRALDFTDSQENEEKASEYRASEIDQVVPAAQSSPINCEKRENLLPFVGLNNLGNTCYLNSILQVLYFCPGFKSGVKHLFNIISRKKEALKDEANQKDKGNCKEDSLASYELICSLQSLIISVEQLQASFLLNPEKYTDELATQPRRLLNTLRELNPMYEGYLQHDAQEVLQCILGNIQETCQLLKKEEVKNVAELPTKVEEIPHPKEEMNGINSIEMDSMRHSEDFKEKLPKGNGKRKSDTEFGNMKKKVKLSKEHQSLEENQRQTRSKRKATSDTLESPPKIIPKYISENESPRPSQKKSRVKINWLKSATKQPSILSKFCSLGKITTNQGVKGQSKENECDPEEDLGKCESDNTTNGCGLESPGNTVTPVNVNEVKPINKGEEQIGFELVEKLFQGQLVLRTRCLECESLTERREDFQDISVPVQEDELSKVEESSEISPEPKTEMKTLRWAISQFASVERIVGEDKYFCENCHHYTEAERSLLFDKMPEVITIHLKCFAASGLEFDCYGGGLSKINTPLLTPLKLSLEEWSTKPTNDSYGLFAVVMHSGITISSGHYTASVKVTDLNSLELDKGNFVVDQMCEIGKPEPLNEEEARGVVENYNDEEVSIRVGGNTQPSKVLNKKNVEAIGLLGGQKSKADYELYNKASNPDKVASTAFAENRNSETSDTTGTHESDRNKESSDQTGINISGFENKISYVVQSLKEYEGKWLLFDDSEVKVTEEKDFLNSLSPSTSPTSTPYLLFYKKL
# Lysosomal acid glucosylceramidase (Homo sapiens), sequence (P04062 whole entry, looked up): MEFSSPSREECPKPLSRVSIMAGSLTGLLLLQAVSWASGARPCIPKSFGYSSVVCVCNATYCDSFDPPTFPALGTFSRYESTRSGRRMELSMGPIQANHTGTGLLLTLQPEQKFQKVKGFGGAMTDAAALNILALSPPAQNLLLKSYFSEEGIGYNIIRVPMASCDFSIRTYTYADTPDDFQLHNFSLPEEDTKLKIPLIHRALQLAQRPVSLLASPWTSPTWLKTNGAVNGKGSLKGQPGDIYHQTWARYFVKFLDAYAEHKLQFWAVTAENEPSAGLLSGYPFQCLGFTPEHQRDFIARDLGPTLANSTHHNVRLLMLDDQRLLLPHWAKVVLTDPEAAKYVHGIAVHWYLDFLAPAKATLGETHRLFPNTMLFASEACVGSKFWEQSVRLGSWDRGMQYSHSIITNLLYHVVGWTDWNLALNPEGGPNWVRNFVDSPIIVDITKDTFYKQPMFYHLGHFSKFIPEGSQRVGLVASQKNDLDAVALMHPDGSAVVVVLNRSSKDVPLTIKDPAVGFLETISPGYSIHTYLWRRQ
# 3',5'-cyclic-AMP phosphodiesterase 4B (Homo sapiens), sequence (Q07343 whole entry, looked up): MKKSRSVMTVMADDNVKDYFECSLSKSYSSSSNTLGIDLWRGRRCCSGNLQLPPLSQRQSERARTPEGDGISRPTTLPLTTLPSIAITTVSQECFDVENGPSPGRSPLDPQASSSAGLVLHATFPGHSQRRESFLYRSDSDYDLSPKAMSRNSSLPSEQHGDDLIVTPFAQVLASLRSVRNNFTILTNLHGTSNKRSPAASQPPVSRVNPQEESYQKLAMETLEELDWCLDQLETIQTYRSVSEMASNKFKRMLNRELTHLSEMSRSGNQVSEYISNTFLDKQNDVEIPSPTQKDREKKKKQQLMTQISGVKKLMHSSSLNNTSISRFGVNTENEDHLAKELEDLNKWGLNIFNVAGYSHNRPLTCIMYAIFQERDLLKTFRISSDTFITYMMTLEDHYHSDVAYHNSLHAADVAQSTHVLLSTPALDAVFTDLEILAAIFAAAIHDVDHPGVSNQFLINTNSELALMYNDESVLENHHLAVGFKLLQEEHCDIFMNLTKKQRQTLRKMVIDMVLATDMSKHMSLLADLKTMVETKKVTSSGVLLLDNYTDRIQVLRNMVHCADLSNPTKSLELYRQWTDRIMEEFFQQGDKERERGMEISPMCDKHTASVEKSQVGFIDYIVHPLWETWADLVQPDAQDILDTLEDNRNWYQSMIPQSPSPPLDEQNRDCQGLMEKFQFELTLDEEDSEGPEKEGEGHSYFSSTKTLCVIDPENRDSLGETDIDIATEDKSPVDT
# Cytochrome P450 1A2 (Homo sapiens), sequence (P05177 whole entry, looked up): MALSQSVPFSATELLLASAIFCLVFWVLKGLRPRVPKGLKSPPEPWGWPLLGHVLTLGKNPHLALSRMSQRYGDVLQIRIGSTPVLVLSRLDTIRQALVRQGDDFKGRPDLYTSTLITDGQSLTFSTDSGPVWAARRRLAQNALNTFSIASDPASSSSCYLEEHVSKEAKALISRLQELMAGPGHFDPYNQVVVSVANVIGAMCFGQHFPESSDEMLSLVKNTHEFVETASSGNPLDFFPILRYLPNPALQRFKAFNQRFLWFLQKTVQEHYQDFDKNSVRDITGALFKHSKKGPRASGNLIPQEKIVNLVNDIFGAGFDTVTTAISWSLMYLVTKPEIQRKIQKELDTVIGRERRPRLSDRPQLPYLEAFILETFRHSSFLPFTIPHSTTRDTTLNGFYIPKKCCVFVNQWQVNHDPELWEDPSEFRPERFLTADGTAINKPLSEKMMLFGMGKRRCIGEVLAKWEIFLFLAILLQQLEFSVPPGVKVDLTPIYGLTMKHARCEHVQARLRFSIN
# Cytochrome P450 2C19 (Homo sapiens), sequence (P33261 whole entry, looked up): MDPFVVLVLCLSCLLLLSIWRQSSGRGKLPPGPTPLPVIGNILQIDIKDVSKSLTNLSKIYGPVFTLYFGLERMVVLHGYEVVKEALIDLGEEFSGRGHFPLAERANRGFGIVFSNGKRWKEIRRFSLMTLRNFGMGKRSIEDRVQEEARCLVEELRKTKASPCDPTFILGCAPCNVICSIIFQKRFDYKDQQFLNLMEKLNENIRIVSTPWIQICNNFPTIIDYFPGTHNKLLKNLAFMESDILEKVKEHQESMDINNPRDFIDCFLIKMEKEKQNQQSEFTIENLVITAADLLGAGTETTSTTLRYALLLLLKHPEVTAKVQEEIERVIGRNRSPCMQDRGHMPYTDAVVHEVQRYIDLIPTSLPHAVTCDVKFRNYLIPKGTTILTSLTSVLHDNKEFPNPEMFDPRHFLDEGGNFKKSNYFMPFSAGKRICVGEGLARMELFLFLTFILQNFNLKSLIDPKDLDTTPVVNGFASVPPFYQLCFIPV
Compound,Potency [1],Potency [2],"activity change, negative = inhibition [3]","activity, negative = inhibition [4]",Potency [5],Potency [6],Potency [7],"activity change, negative = inhibition [8]","max response [8, 19] [%]","max response [8, 20] [%]",Potency [9],Potency [10],Potency [11],Potency [12],Potency [13],"activity change, negative = inhibition [14]",Potency [15],Potency [16],Potency [17],Potency [18]
COCCn1c(=O)c(-c2ccccc2)nc2cnc(Nc3cccc(OC)c3)nc21,> 11.4 µM (inactive),3.98 µM (active),-5.93% (inactive),-18.3% (inactive),> 9.22 µM (inactive),> 46 µM (inactive),inactive,1.38% (inactive),-0.938,0.127,inactive,inactive,inactive,inactive,–,–,–,–,–,–
COCCn1c(=O)c(C)nc2cnc(Oc3cccc(Cl)c3)nc21,> 11.4 µM (inactive),12.6 µM (active),10.5% (inactive),-4.78% (inactive),> 9.22 µM (inactive),> 46 µM (inactive),inactive,4.18% (inactive),15.1,17.8,inactive,inactive,inactive,inactive,inactive,–,–,–,–,–
CN1CCN(c2ncncc2-c2ccoc2)CC1,> 11.4 µM (inactive),–,-13% (inactive),-4.34% (inactive),> 46 µM (inactive),> 46 µM (inactive),inactive,5.79% (inactive),23.7,30.3,inactive,inactive,inactive,inactive,inactive,-0.0355% (inactive),inactive,7.94 µM (active),inactive,–
CN1CCN(c2ncc3nc(-c4ccccc4)c(=O)n(C4CC4)c3n2)CC1,> 11.4 µM (inactive),–,30% (inactive),–,> 9.22 µM (inactive),> 46 µM (inactive),inactive,4.04% (inactive),24.3,27.3,inactive,inactive,inactive,inactive,–,–,inactive,–,–,3.98 µM (active)
COc1ccccc1CNc1ncnc2ccc(-c3ccccc3OC)cc12,> 11.4 µM (inactive),1 µM (active),–,–,> 46 µM (inactive),> 46 µM (inactive),inactive,-20% (inactive),-10.4,-24.8,4.47 µM (active),4.47 µM (active),1.58 µM (active),inactive,inactive,-19.9% (inactive),–,–,3.16 µM (active),–
COc1cccc(Cn2c(=O)c(-c3ccc(F)cc3)nc3cnc(N4CCNCC4)nc32)c1,> 11.4 µM (inactive),25.1 µM (active),–,–,> 9.22 µM (inactive),> 46 µM (inactive),–,-5.11% (inactive),2.95,0.893,inactive,inactive,inactive,–,inactive,–,inactive,–,–,–
CN1CCN(c2ncc3nc(-c4ccc(Cl)cc4)c(=O)n(Cc4ccc(F)cc4)c3n2)CC1,> 11.4 µM (inactive),31.6 µM (active),–,–,> 9.22 µM (inactive),> 46 µM (inactive),–,-1.37% (inactive),15.9,10.5,inactive,inactive,inactive,–,15.8 µM (active),–,inactive,inactive,–,–
CN1CCN(c2ncnc3ccc(-c4cccc(NS(C)(=O)=O)c4)cc23)CC1,> 11.4 µM (inactive),25.1 µM (active),–,-16.1% (inactive),> 46 µM (inactive),> 46 µM (inactive),inactive,-4.99% (inactive),-11.5,-16,6.31 µM (active),7.94 µM (active),10 µM (active),inactive,inactive,–,–,–,–,–
Cn1c(=O)c(-c2ccc(F)cc2)nc2cnc(OCc3ccccc3)nc21,> 11.4 µM (inactive),–,19.9% (inactive),-11.9% (inactive),> 9.22 µM (inactive),> 46 µM (inactive),inactive,5.66% (inactive),7.28,10.2,inactive,inactive,inactive,inactive,–,14.6% (inactive),inactive,–,–,–
CN(C)Cc1ccccc1-c1cc(NCc2cccs2)ncn1,> 11.4 µM (inactive),25.1 µM (active),–,1.42% (inactive),> 46 µM (inactive),> 46 µM (inactive),inactive,3.12% (inactive),23.4,25.3,inactive,inactive,inactive,inactive,inactive,9.46% (inactive),inactive,–,–,–
CN1CCN(c2ncnc3ccc(-c4ccoc4)cc23)CC1,> 11.4 µM (inactive),–,-23.1% (inactive),-0.925% (inactive),> 46 µM (inactive),> 46 µM (inactive),inactive,2.55% (inactive),12.5,2.82,0.631 µM (active),0.794 µM (active),0.447 µM (active),inactive,–,-22.9% (inactive),–,–,–,–
COc1cccc(Cn2c(=O)c(C)nc3cnc(N(C)C)nc32)c1,> 11.4 µM (inactive),–,1.59% (inactive),-11.2% (inactive),> 9.22 µM (inactive),> 46 µM (inactive),–,-5.5% (inactive),19.8,12.4,inactive,inactive,inactive,inactive,–,-23% (inactive),inactive,–,–,–
